The text below walks through data of PubChem BioAssay (Tox21).

A number with no mark means an inactive call. Inconclusive results are not listed. Entries that show only a call come without a potency. The source made the active and inactive calls. Unless noted, calls follow the shape of the dose curve; as a rule, active = well fitted inhibition curve with a large enough effect in the repeat runs (not every such curve was filed as active); inconclusive = weak or mixed curves; inactive = flat fitted curve, though single readings scatter.

System in one assay: not listed separately
The assay is described as follows: qHTS assay to identify small molecule agonists of the TGF-beta/Smad signaling pathway (AID 1346859; active = well fitted activation curve with a large enough effect in the signal ratio in the repeat runs, not every such curve was filed as active; the % refers to the signal ratio). Particulars: SBE-bla HEK293T, TGF-beta/Smad beta-lactamase reporter, 5 h; series mostly up to 76.8 µM; activation: at the top concentration. The method in brief:
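Each well held 4,000 SBE-bla HEK 293T cells incubated overnight before compound addition; 5 hr later the cleavable FRET substrate went on for 2 hr at room temperature, and fluorescence was read at two emissions.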
On the technique in general: qHTS replaces the single test concentration by a dilution series.
For the compound `O=Cc1ccccc1C=O`, the compound was called inactive.

With `C=C[Si](OCCOC)(OCCOC)OCCOC`, the compound was called inactive.

Regarding `C=C[C@@]1(C)CC(=O)[C@]2(O)[C@@]3(C)[C@@H](O)CCC(C)(C)[C@@H]3[C@H](O)[C@H](OC(C)=O)[C@@]2(C)O1`, the result was inactive. On to `C[C@]12CC[C@@H]3c4ccc(O)cc4CC[C@H]3[C@@H]1CC[C@@H]2O`, for which the result was inactive. `OC[C@@H](O)[C@@H](O[C@@H]1O[C@H](CO)[C@H](O)[C@H](O)[C@H]1O)[C@H](O)[C@@H](O)CO`: the result was inactive.

For the compound `NCCN`, the result was inactive.

Regarding `O=C1OC2(c3ccccc31)c1cc(I)c(O)c(I)c1Oc1c2cc(I)c(O)c1I`, the outcome was inactive. Still for that read-out and setting: under `O=C(CCCN1CCC(O)(c2ccc(Cl)cc2)CC1)c1ccc(F)cc1` stands “inactive”. Still for that read-out and setting: under `Cc1ccc(C(C)(C)C)c(O)c1` stands “inactive”; under `C=C[C@H]1CN2CC[C@H]1C[C@H]2[C@H](O)c1ccnc2ccc(OC)cc12`, “inactive”. Consider `C=C[C@H]1CN2CC[C@H]1C[C@@H]2[C@@H](O)c1ccnc2ccc(OC)cc12`, for which the “activation” value was -0.196% [at 35.3 µM]. Regarding `CC(C)(C)c1cccc(C(C)(C)C)c1O`, the result was inactive.

Consider `CCC/C=C/C=O`, for which the compound was called inactive. Consider `OC[C@H]1O[C@@H]2O[C@H]3[C@H](O)[C@@H](O)[C@@H](O[C@H]4[C@H](O)[C@@H](O)[C@@H](O[C@H]5[C@H](O)[C@@H](O)[C@@H](O[C@H]6[C@H](O)[C@@H](O)[C@@H](O[C@H]7[C@H](O)[C@@H](O)[C@@H](O[C@H]1[C@H](O)[C@H]2O)O[C@@H]7CO)O[C@@H]6CO)O[C@@H]5CO)O[C@@H]4CO)O[C@@H]3CO`, for which the result was inactive. For `CN(C)CCCN1c2ccccc2Sc2ccc(Cl)cc21`, the “activation” value is -3.67% [at 35.3 µM]. On to `Cc1ccc(C)c(O)c1`, for which the outcome was inactive. Take `COC(=O)CC(=O)OC`: the “activation” value was -0.0517%. Regarding `Nc1ccc(O)c(N)c1`, the compound was called inactive. Take `NCCS(=O)(=O)O`: the result was inactive. With `C[C@]12CC[C@@H]3c4ccc(O)cc4CC[C@H]3[C@@H]1CC[C@H]2O`, the call was inactive. Take `c1ccc2ncccc2c1`: the compound was classed as inactive. `O=C(O)c1cc(=O)[nH]c(=O)[nH]1`: the result was inactive. The same measure, in the same setting: with `COCCOCCOCCO` the entry was “inactive”; with `CCCCCCCC/C=C\CCCCCCCC(=O)O`, “inactive”. `C=CCCCCCCCCCC`: the outcome was inactive.

Take `CC/C=C\C/C=C\C/C=C\CCCCCCCC(=O)O`: the “activation” value was -8.02%.

As to `CCC(=O)O[C@H]1[C@H](O[C@@H]2[C@@H](C)[C@H](O[C@H]3C[C@@](C)(OC)[C@@H](O)[C@H](C)O3)[C@@H](C)C(=O)O[C@H](CC)[C@@](C)(O)[C@H](O)[C@@H](C)C(=O)[C@H](C)C[C@@]2(C)O)O[C@H](C)C[C@@H]1N(C)C`, the compound was called inactive. On the same count and under the same terms, under `[O-]/[N+](=N\O)c1ccccc1` stands “inactive”.

In the case of `Cc1cccc(Nc2ccccc2C(=O)O)c1C`, the “activation” value was -4.87% [at 35.3 µM].

For the compound `CC1(C)NC(=O)N(c2ccc([N+](=O)[O-])c(C(F)(F)F)c2)C1=O`, the compound was classed as inactive. The same measure, in the same setting: under `CC(=O)OC(C)C` stands “inactive”. On to `COC(=O)c1ccc(C)cc1`, for which the “activation” value is 3.1%. As to `CCCCCCCCCCC(CO)CCCCCCCC` (stereo not drawn), the call was inactive. On the same count and under the same terms, with `Oc1c(Cl)ccc(Cl)c1Cl` the entry was “inactive”.

The target of a further assay is Thyrotropin-releasing hormone receptor (Homo sapiens) (UniProt P34981). The experiment in a line: qHTS assay to identify small molecule antagonists of the thyrotropin-releasing hormone receptor (TRHR) signaling pathway (AID 1346877). Conditions: TRHR-HEK293, TRH-induced calcium fluorescence, antagonist mode; series mostly up to 51.3 µM; activity, negative = inhibition: at the top concentration. The method in brief: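 Human TRHR in HEK293 cells; inhibition of the intracellular calcium rise triggered by 1 nM TRH was followed by fluorescence over 3 min. Compounds were run at 15 concentrations, three replicates each.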
Chain of Thyrotropin-releasing hormone receptor (Homo sapiens) (P34981 whole entry, looked up): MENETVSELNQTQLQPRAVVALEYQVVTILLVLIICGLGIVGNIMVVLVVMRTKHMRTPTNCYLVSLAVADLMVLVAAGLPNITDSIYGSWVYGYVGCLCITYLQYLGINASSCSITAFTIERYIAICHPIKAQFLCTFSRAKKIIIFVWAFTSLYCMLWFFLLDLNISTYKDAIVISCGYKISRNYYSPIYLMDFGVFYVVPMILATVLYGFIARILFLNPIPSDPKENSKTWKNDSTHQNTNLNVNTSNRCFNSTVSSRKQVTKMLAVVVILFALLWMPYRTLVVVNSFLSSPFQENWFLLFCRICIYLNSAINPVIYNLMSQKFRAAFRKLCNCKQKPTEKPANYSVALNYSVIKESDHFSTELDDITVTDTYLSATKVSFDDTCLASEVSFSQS
Regarding `O=Cc1ccccc1C=O`, the Potency entry was “inactive”.

On to `C[C@]12CC[C@@H]3c4ccc(O)cc4CC[C@H]3[C@@H]1CC[C@@H]2O`, for which the Potency result was “inactive”. The same measure, in the same setting: under `O=C1OC2(c3ccccc31)c1cc(I)c(O)c(I)c1Oc1c2cc(I)c(O)c1I` stands “inactive”; under `CC(=O)O[C@]1(C(C)=O)CC[C@H]2[C@@H]3C=C(Cl)C4=CC(=O)CC[C@]4(C)[C@H]3CC[C@@]21C`, “inactive”; under `O=C(CCCN1CCC(O)(c2ccc(Cl)cc2)CC1)c1ccc(F)cc1`, “inactive”. The same measure, in the same setting: under `O=C(O)CCCCCCCCCCCC(=O)O` stands “inactive”. As to `Cc1ccc(C(C)(C)C)c(O)c1`, the “activity, negative = inhibition” value is 4.22%. For the compound `C=C[C@H]1CN2CC[C@H]1C[C@H]2[C@H](O)c1ccnc2ccc(OC)cc12`, the Potency entry is “inactive”.

Take `C=C[C@H]1CN2CC[C@H]1C[C@@H]2[C@@H](O)c1ccnc2ccc(OC)cc12`: the Potency entry is “inactive”.

With `CCC/C=C/C=O`, the Potency result is “inactive”. Turning to `OC[C@H]1O[C@@H]2O[C@H]3[C@H](O)[C@@H](O)[C@@H](O[C@H]4[C@H](O)[C@@H](O)[C@@H](O[C@H]5[C@H](O)[C@@H](O)[C@@H](O[C@H]6[C@H](O)[C@@H](O)[C@@H](O[C@H]7[C@H](O)[C@@H](O)[C@@H](O[C@H]1[C@H](O)[C@H]2O)O[C@@H]7CO)O[C@@H]6CO)O[C@@H]5CO)O[C@@H]4CO)O[C@@H]3CO`, the Potency result is “inactive”. Still for that read-out and setting: with `CN(C)CCCN1c2ccccc2Sc2ccc(Cl)cc21` the entry was “inactive”; with `Cc1ccc(C)c(O)c1`, “inactive”. In the case of `COC(=O)CC(=O)OC`, the Potency entry was “inactive”. On the same count and under the same terms, under `Nc1ccc(O)c(N)c1` stands “inactive”. Turning to `NCCS(=O)(=O)O`, the Potency result is “inactive”. Turning to `C[C@]12CC[C@@H]3c4ccc(O)cc4CC[C@H]3[C@@H]1CC[C@H]2O`, the Potency entry is “inactive”. For `c1ccc2ncccc2c1`, the Potency entry was “inactive”.

With `COCCOCCOCCO`, the Potency result was “inactive”. On the same count and under the same terms, with `CCCCCCCC/C=C\CCCCCCCC(=O)O` the entry was “inactive”; with `COc1cc([C@H]2Oc3cc([C@H]4Oc5cc(O)cc(O)c5C(=O)[C@@H]4O)ccc3O[C@@H]2CO)ccc1O`, “inactive”. In the case of `C=CCCCCCCCCCC`, the Potency entry was “inactive”. Turning to `CC/C=C\C/C=C\C/C=C\CCCCCCCC(=O)O`, the Potency entry was “inactive”. On to `[O-]/[N+](=N\O)c1ccccc1`, for which the Potency entry was “inactive”. On the same count and under the same terms, under `Cc1cccc(Nc2ccccc2C(=O)O)c1C` stands “inactive”; under `CC1(C)NC(=O)N(c2ccc([N+](=O)[O-])c(C(F)(F)F)c2)C1=O`, “inactive”; under `CC(=O)OC(C)C`, “inactive”. Same read-out and setting: under `COC(=O)c1ccc(C)cc1` stands “inactive”; under `Oc1c(Cl)ccc(Cl)c1Cl`, “inactive”.
